From PubChem BioAssay AID1159570 (Broad Institute, 2015)
Results with a measured potency or affinity are listed apart. Active and inactive are the calls of the source. No rule for the calls is given here.

Assay: P. falciparum 3D7-ScDHODH growth inhibitors, dose response, SYBR Green, dry powder samples (AID 1159570)
Conditions: SYBR Green fluorescence; series mostly up to 19.5 µM

outcome, inactive:
C[C@@H]1CN([C@H](C)CO)C(=O)c2cccc(NC(=O)c3ccc(-c4nccs4)cc3)c2O[C@H]1CN(C)Cc1ccc(C(F)(F)F)cc1
COc1cccc(C#Cc2ccc([C@H]3[C@@H](CO)N(C(=O)c4ccccn4)[C@H]3C#N)cc2)c1
Cc1ccccc1-c1ccccc1[C@H]1[C@@H](C#N)N(C(=O)c2ccccc2)[C@@H]1CO
COc1ccc(S(=O)(=O)Nc2ccc3c(c2)CC(=O)N([C@@H](C)CO)C[C@H](C)[C@H](CN(C)S(=O)(=O)c2ccc(OC)cc2)O3)cc1
O=C(NC[C@@H]1CC[C@H]2[C@H](CN2Cc2cc(-c3ccccc3)on2)O1)c1ccc2c(c1)OCO2
